{"source": "PubChem BioAssay (NCI)", "note": "The panel holds about 83,000 compounds, 20% with a hit somewhere; the sample as a whole holds those more often.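 Results are percent growth after 48 hours of single-concentration exposure. 100 means growth as in untreated cells, lower positive values show inhibition; negative values down to -100 show cell death.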 Unmarked numbers belong to inactive results. Active and inactive are the calls of the source. How the source made its calls: active means growth percent below 10; inactive means the rest."}
{"system": "OVCAR-8 ovarian", "test": "NCI-60 one-dose screen, 48 h (100 = growth as untreated, 0 = no growth, -100 = all killed)", "details": "10 µM unless noted"}
{"compound": "CC(Br)C(O)c1cc2c(cc1Br)OCO2", "note": "(stereo not drawn)", "growth": "109%"}
{"compound": "OC1CC2c3ccccc3C1c1ccccc12", "note": "(stereo not drawn)", "growth": "106%"}
{"compound": "Cc1cc(C)c(S(=O)(=O)N2CCN(c3cc4c(cc3F)c(=O)c(C(=O)O)cn4C3CC3)CC2)c(C)c1", "growth": "59.5%"}
{"compound": "O=C(c1ccccc1)C(Cl)C(Cl)c1ccccc1", "note": "(stereo not drawn)", "growth": "-1.77% (active)"}
{"compound": "Cc1cc(Cl)ccc1OC(C)C(=O)Nc1nnc(C2CC2)s1", "note": "(stereo not drawn)", "growth": "111%"}
{"compound": "Cc1sc2nc(CSc3nnc(-c4ccco4)o3)[nH]c(=O)c2c1C", "growth": "104%"}
{"compound": "CCCCCCCCCCCCCCCCCCOc1cccc(CCOP(=O)(O)OCC[N+](C)(C)C)c1", "growth": "95%"}
{"compound": "C=CCOc1ccc(/C(O)=C2\\C(=O)C(=O)N(c3nccs3)C2c2ccccc2F)cc1", "note": "(stereo not drawn)", "growth": "102%"}
{"compound": "CC/C(=C(\\c1ccc(O)cc1)c1ccc(OCCN(C)CCN(C)C(=O)CCC(=O)c2c(C)[nH]c(/C=C3\\N=C(c4ccc[nH]4)C=C3OC)c2C)cc1)c1ccccc1", "growth": "89.9%"}
{"compound": "Cc1ccc(Oc2nc3ccccc3cc2-c2nnc(Cn3c(COc4ccccc4)nc4ccccc43)o2)cc1", "growth": "25.5%"}
{"compound": "CCOC(=O)c1cc(/C(=N\\O)c2cc(OC)c(OC)c(OC)c2)n2cc(C)cc(C)c12", "growth": "41.8%"}
{"compound": "NC(=O)c1ccc2c(c1)OCO2", "growth": "108%"}
{"compound": "NC(=O)NNC(=O)c1ccccc1", "growth": "110%"}
{"compound": "O=c1c2cccc3c(Nc4ccc(F)cc4)ccc(c32)c2nc3ccccc3n12", "growth": "89.3%"}
{"compound": "C=C1C(=O)O[C@H]2[C@H]1CC/C(COC(=O)NCc1cc(OC)c(OC)c(OC)c1)=C\\CC[C@@]1(C)O[C@@H]21", "growth": "43.9%"}
{"compound": "Cc1cc(C(=O)O)c(N)c(C)n1", "growth": "112%"}
{"compound": "Cc1ccc(Nc2ncnc3c2sc2ncccc23)cc1", "growth": "98.1%"}
{"compound": "O=C1CCC(=O)N1Cc1ccccc1", "growth": "108%"}
{"compound": "COc1ncc(-c2ccc3ncnc(Nc4cccc(Cl)c4)c3c2)cc1NS(=O)(=O)C1CC1", "growth": "41.7%"}
{"compound": "O=C(Nc1ccc(I)cc1)c1cccc([N+](=O)[O-])c1O", "growth": "17.1%"}
{"compound": "COc1cc(NC(=O)CCl)ccc(=O)c1", "growth": "87.6%"}
{"compound": "COc1ccc(/C=C/c2nc(N3CCOCC3)c3nc(Cl)c(Cl)cc3n2)cc1OC", "growth": "99%"}
{"compound": "CCCCCCCC/C=C\\CCCCCCCCOc1ccccc1CCOP(=O)(O)OCC[N+](C)(C)C", "growth": "60.3%"}
{"compound": "COC(=O)c1ccc(C)cc1", "growth": "103%"}
{"compound": "COc1ccc(/C(=N/O)c2cc(OC)c(OC)c(OC)c2)c(OC)c1N", "growth": "40.7%"}
{"compound": "COc1ccc(C2CC(=O)Nc3c2c(C)nn3-c2nc3ccccc3[nH]2)cc1OC", "note": "(stereo not drawn)", "growth": "62%"}
{"compound": "C=C1C(=O)O[C@H]2[C@H]1CC/C(COC(=O)NCCc1cccc(OC)c1)=C\\CC[C@@]1(C)O[C@@H]21", "growth": "17.4%"}
{"compound": "COc1ccc(-c2cn[nH]c2-c2cc(OC)c3c(c2)OCCO3)cc1", "growth": "26.1%"}
{"compound": "CCN(Cc1ccccc1)c1ccc(SC#N)cc1", "growth": "85.9%"}
{"compound": "Cc1ccc2c(c1)C(C)Cc1c(ncnc1-n1cnc3ccccc31)N2C", "note": "(stereo not drawn)", "growth": "21.3%"}
{"compound": "Cc1nc2sccn2c1-c1csc(Nc2ccccc2Cl)n1", "growth": "53%"}
{"compound": "C=CCc1cc(Cl)cc2c(OC(C)=O)c(C(C)=O)c(-c3ccccc3)nc12", "growth": "113%"}
{"compound": "Cc1nc2scc(-c3ccccc3)n2c(=O)c1CCO", "growth": "109%"}
{"compound": "COc1ccc(/C=C\\c2cc(OC)c(OC)c(OC)c2)c(NS(=O)(=O)c2ccc(C(C)(C)C)cc2)c1O", "growth": "21.9%"}
{"compound": "CCCCCCOc1ccc(C2(Cl)c3ccccc3N(C)c3ccccc32)cc1", "growth": "38.7%"}
{"compound": "CC(C)C[C@H](NC(=O)[C@H](Cc1ccccc1)n1ccc(N2CCCCC2)cc1=O)B(O)O", "growth": "31.8%"}
{"compound": "Cc1ccccc1C(=O)c1ccccc1C(=O)O", "growth": "107%"}
{"compound": "CC1CCc2c(sc(NC(=O)CSc3nnc4ccccn34)c2C(N)=O)C1", "note": "(stereo not drawn)", "growth": "109%"}
{"compound": "COc1ccc2c(c1)C=CC(C#N)N2C(=O)c1ccccc1", "note": "(stereo not drawn)", "growth": "15.4%"}
{"system": "OVCAR-5 ovarian", "test": "NCI-60 one-dose screen, 48 h (100 = growth as untreated, 0 = no growth, -100 = all killed)", "details": "10 µM unless noted", "units": {"growth": "%"}}
{"compound": "CC(Br)C(O)c1cc2c(cc1Br)OCO2", "note": "(stereo not drawn)", "growth": 108}
{"compound": "OC1CC2c3ccccc3C1c1ccccc12", "note": "(stereo not drawn)", "growth": 113}
{"compound": "Cc1cc(C)c(S(=O)(=O)N2CCN(c3cc4c(cc3F)c(=O)c(C(=O)O)cn4C3CC3)CC2)c(C)c1", "growth": 42.2}
{"compound": "O=C(c1ccccc1)C(Cl)C(Cl)c1ccccc1", "note": "(stereo not drawn)", "growth": 113}
{"compound": "Cc1cc(Cl)ccc1OC(C)C(=O)Nc1nnc(C2CC2)s1", "note": "(stereo not drawn)", "growth": 98.7}
{"compound": "Cc1sc2nc(CSc3nnc(-c4ccco4)o3)[nH]c(=O)c2c1C", "growth": 114}
{"compound": "CCCCCCCCCCCCCCCCCCOc1cccc(CCOP(=O)(O)OCC[N+](C)(C)C)c1", "growth": 101}
{"compound": "C=CCOc1ccc(/C(O)=C2\\C(=O)C(=O)N(c3nccs3)C2c2ccccc2F)cc1", "note": "(stereo not drawn)", "growth": 122}
{"compound": "CC/C(=C(\\c1ccc(O)cc1)c1ccc(OCCN(C)CCN(C)C(=O)CCC(=O)c2c(C)[nH]c(/C=C3\\N=C(c4ccc[nH]4)C=C3OC)c2C)cc1)c1ccccc1", "growth": 99.6}
{"compound": "Cc1ccc(Oc2nc3ccccc3cc2-c2nnc(Cn3c(COc4ccccc4)nc4ccccc43)o2)cc1", "growth": 87.7}
{"compound": "CCOC(=O)c1cc(/C(=N\\O)c2cc(OC)c(OC)c(OC)c2)n2cc(C)cc(C)c12", "growth": 64.3}
{"compound": "NC(=O)c1ccc2c(c1)OCO2", "growth": 113}
{"compound": "NC(=O)NNC(=O)c1ccccc1", "growth": 109}
{"compound": "O=c1c2cccc3c(Nc4ccc(F)cc4)ccc(c32)c2nc3ccccc3n12", "growth": 84.8}
{"compound": "C=C1C(=O)O[C@H]2[C@H]1CC/C(COC(=O)NCc1cc(OC)c(OC)c(OC)c1)=C\\CC[C@@]1(C)O[C@@H]21", "growth": 85}
{"compound": "Cc1cc(C(=O)O)c(N)c(C)n1", "growth": 111}
{"compound": "Cc1ccc(Nc2ncnc3c2sc2ncccc23)cc1", "growth": 101}
{"compound": "O=C1CCC(=O)N1Cc1ccccc1", "growth": 97.7}
{"compound": "COc1ncc(-c2ccc3ncnc(Nc4cccc(Cl)c4)c3c2)cc1NS(=O)(=O)C1CC1", "growth": 28}
{"compound": "O=C(Nc1ccc(I)cc1)c1cccc([N+](=O)[O-])c1O", "growth": 43.4}
{"compound": "COc1cc(NC(=O)CCl)ccc(=O)c1", "growth": 93.2}
{"compound": "COc1ccc(/C=C/c2nc(N3CCOCC3)c3nc(Cl)c(Cl)cc3n2)cc1OC", "growth": 109}
{"compound": "CCCCCCCC/C=C\\CCCCCCCCOc1ccccc1CCOP(=O)(O)OCC[N+](C)(C)C", "growth": 85.1}
{"compound": "COC(=O)c1ccc(C)cc1", "growth": 110}
{"compound": "COc1ccc(/C(=N/O)c2cc(OC)c(OC)c(OC)c2)c(OC)c1N", "growth": 71.9}
{"compound": "COc1ccc(C2CC(=O)Nc3c2c(C)nn3-c2nc3ccccc3[nH]2)cc1OC", "note": "(stereo not drawn)", "growth": 111}
{"compound": "C=C1C(=O)O[C@H]2[C@H]1CC/C(COC(=O)NCCc1cccc(OC)c1)=C\\CC[C@@]1(C)O[C@@H]21", "growth": 75.1}
{"compound": "COc1ccc(-c2cn[nH]c2-c2cc(OC)c3c(c2)OCCO3)cc1", "growth": 48.1}
{"compound": "CCN(Cc1ccccc1)c1ccc(SC#N)cc1", "growth": 97.2}
{"compound": "Cc1ccc2c(c1)C(C)Cc1c(ncnc1-n1cnc3ccccc31)N2C", "note": "(stereo not drawn)", "growth": 42.8}
{"compound": "Cc1nc2sccn2c1-c1csc(Nc2ccccc2Cl)n1", "growth": 54.9}
{"compound": "C=CCc1cc(Cl)cc2c(OC(C)=O)c(C(C)=O)c(-c3ccccc3)nc12", "growth": 111}
{"compound": "Cc1nc2scc(-c3ccccc3)n2c(=O)c1CCO", "growth": 109}
{"compound": "COc1ccc(/C=C\\c2cc(OC)c(OC)c(OC)c2)c(NS(=O)(=O)c2ccc(C(C)(C)C)cc2)c1O", "growth": 32.4}
{"compound": "CCCCCCOc1ccc(C2(Cl)c3ccccc3N(C)c3ccccc32)cc1", "growth": 107}
{"compound": "CC(C)C[C@H](NC(=O)[C@H](Cc1ccccc1)n1ccc(N2CCCCC2)cc1=O)B(O)O", "growth": 39.3}
{"compound": "Cc1ccccc1C(=O)c1ccccc1C(=O)O", "growth": 111}
{"compound": "CC1CCc2c(sc(NC(=O)CSc3nnc4ccccn34)c2C(N)=O)C1", "note": "(stereo not drawn)", "growth": 99.7}
{"compound": "COc1ccc2c(c1)C=CC(C#N)N2C(=O)c1ccccc1", "note": "(stereo not drawn)", "growth": 47.1}
